The target in test [1] is Retinoic acid receptor RXR-alpha (Homo sapiens) (UniProt P19793). Briefly: qHTS assay to identify small molecule agonists of the RXR signaling pathway (AID 1159527; calls by dose curve; further: nearly all actives have a fitted effect of over 35% in size; further: potency means the concentration at half of the fitted maximal effect). The method, boiled down:
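GeneBLAzer RXR-alpha-UAS-bla HEK 293T cells in 2% charcoal-stripped FBS medium were exposed to compounds for 16 hr at 37 C in agonist mode. Beta-lactamase reporter read as 460/530 nm FRET ratio after 2 hr substrate loading.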
Background: Quantitative high-throughput screening tests each substance at several concentrations.

A short description of test [2]: qHTS assay to identify small molecule antagonists of the retinoid acid receptor (RAR) signaling pathway - cell viability counter screen (AID 1159551). Further: nearly all actives have a fitted effect of over 35% in size. The method, boiled down:
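ATP-based viability, C3RL4 cells, 6 h at 37 C with 1 uM final retinol co-added after compound; luminescence read 30 min post CellTiter-Glo, RT.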

Test [3] is described as follows: qHTS assay to identify small molecule antagonists of the retinoic acid receptor (RAR) signaling pathway (AID 1159552; further: nearly all actives have a fitted effect of over 50% in size). The essentials:
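Retinol signaling pathway inhibitors screened in C3RL4 RARE-luciferase reporter cells seeded overnight at 37 C, then compounds added with 1 uM (final) retinol as pathway substrate. After 6 hr at 37 C, luciferase luminescence read after 30 min at room temperature.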

Test [4] in a line: qHTS assay to identify small molecule agonists of the retinoic acid receptor (RAR) signaling pathway (AID 1159553). The essentials: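 Quantitative high-throughput format: the Tox21 10K library was tested on C3RL4 RARE-luciferase cells for 6 hr at 37 C and 5% CO2, with luminescence measured after a 30 min room-temperature reagent step.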
Test [5] can be described thus: qHTS assay to identify small molecule antagonists of the estrogen related receptor (ERR) signaling pathway from Tox21 library - cell viability counter screen (AID 1224834). Further: nearly all actives have a fitted effect of over 30% in size. The essentials: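 Compounds in DMSO were pinned onto ERR cells that had been incubated for 6 h, and the plates were held at 37 C for 17.5 h. CellTiter-Fluor reagent was then added and fluorescence was measured after 30 min.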

Test [6] has as its target Luciferin 4-monooxygenase (Photinus pyralis) (UniProt P08659). Briefly: qHTS assay to identify small molecule inhibitors of firefly luciferase (AID 1224835). Further: nearly all actives have a fitted effect of over 25% in size. Further: potency means the concentration at half of the fitted maximal effect. The essentials: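 Biochemical qHTS: compounds run as interplate titrations against purified firefly enzyme, with D-luciferin and ATP each at its KM concentration. Light output recorded by CCD imaging.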
Test [7] can be described thus: qHTS assay to identify small molecule antagonists of the constitutive androstane receptor (CAR) signaling pathway - cell viability counter screen (AID 1224837). Further: series mostly up to about 92 µM; nearly all actives have a fitted effect of over 45% in size. The method, boiled down: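 Cells are seeded, rested 4 hr at 37 C/5% CO2, dosed with compound (15-point series) and 50 nM CITCO, incubated a further 23 hr, and then CellTiter-Fluor reagent is added before fluorescence is read. The line is HepG2 with stable hCAR and CYP2B6-2.2kb.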

Test [8] concerns the target Nuclear receptor subfamily 1 group I member 3 (Homo sapiens) (UniProt Q14994). Briefly: qHTS assay to identify small molecule antagonists of the constitutive androstane receptor (CAR) signaling pathway (AID 1224838).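 Further: HepG2 cells stably expressing hCAR with CYP2B6 luciferase reporter stimulated by CITCO; nearly all actives have a fitted effect of over 40% in size.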 The method, boiled down:
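Luminescence from a CYP2B6-2.2kb promoter reporter in hCAR-expressing HepG2 cells reflects CAR signaling. Cells received compounds at 15 concentrations and 50 nM CITCO (final), then incubated 24 h at 37 C/5% CO2.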

The target is the same in test [9]. Briefly: qHTS assay to identify small molecule agonists of the constitutive androstane receptor (CAR) signaling pathway (AID 1224839).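 Further: HepG2 cells stably carrying human CAR and a CYP2B6 luciferase reporter; series mostly up to about 92 µM; nearly all actives have a fitted effect of over 15% in size.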 The essentials:
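HepG2 cells stably co-transfected with hCAR and a CYP2B6-2.2kb luciferase reporter; compounds at 15 concentrations with 0.75 uM PK11195 present. After 24 hr at 37 C, luciferase read by ONE-Glo luminescence.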

Test [10] in a line: qHTS assay to identify small molecule antagonists of the estrogen related receptor signaling pathway with the pleiotropic PPARgamma coactivator (PGC) from Tox21 10K library - cell viability counter screen (AID 1224840; active means well fitted cell-killing curve with a large enough effect in the repeat runs, not every such curve was filed as active; further: nearly all actives have a fitted effect of over 40% in size). The method, boiled down:
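Cell viability is measured by CellTiter-Fluor fluorescence in PGC/ERR cells that receive compounds after a 6-hour attachment period and are then incubated 17.5 hours at 37 C.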

Test [11] can be described thus: qHTS assay to identify small molecule agonists of the constitutive androstane receptor (CAR) signaling pathway - cell viability counter screen (AID 1224836). Further: series mostly up to about 92 µM; nearly all actives have a fitted effect of over 45% in size. The essentials:
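HepG2 cells stably carrying hCAR and a CYP2B6-2.2kb reporter; 15-concentration compounds plus PK11195 (final 0.75 uM), 23 hr at 37 C/5% CO2. Viability read by CellTiter-Fluor fluorescence.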

Test [12] is described as follows: qHTS assay to identify small molecule antagonists of the estrogen related receptor signaling pathway with the pleiotropic PPARgamma coactivator (PGC) from Tox21 10K library (AID 1224841; call rule not given here; further: series mostly up to about 92 µM; actives are mostly falling curves and most rising ones were filed inactive; nearly all actives have a fitted effect of over 50% in size). The essentials:
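Cells stably carrying the PGC/ERR reporter, seeded at 2,000 per well, received pin-transferred compounds 6 h post-plating. Exposure lasted 18 h at 37 C. Signal: One-Glo luminescence.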

The nature of test [13]: qHTS assay to identify small molecule agonists of the estrogen related receptor signaling pathway with the pleiotropic PPARgamma coactivator (PGC) from Tox21 10K library (AID 1224842). Further: nearly all actives have a fitted effect of over 15% in size. The essentials:
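PGC/ERR reporter cell line, 2,000 cells per well, incubated 6 h at 37 C before 23 nL compound in DMSO was added. After 18 h at 37 C, One-Glo luminescence read following 30 min at room temperature.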

The nature of test [14]: qHTS assay to identify small molecule agonists of the RXR signaling pathway - cell viability counter screen (AID 1159529). Further: nearly all actives have a fitted effect of over 50% in size. Further: potency means the concentration at half of the fitted maximal effect. The method, boiled down:
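RXR-alpha-UAS-bla HEK 293T cells in medium with 2% charcoal-stripped FBS were pre-incubated 5 hr, then compound-treated 16 hr at 37 C. Viability was read by CellTiter-Glo luminescence in the same wells as the beta-lactamase assay, with tetraoctyl ammonium bromide as positive control.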

Structures are written as SMILES. Records with an inconclusive call do not appear. Unmarked numbers belong to inactive results. Calls of active or inactive are those of the source. Unless noted, the call rests on the fitted dose curve; in most records, active means well fitted curve in the direction sought with a large enough effect in the repeat runs; inconclusive means weak or mixed curves; inactive means no such curve, though single readings can be large; an effect the other way counts as inactive or inconclusive.

Sequence of Retinoic acid receptor RXR-alpha (Homo sapiens) (P19793 whole entry, looked up): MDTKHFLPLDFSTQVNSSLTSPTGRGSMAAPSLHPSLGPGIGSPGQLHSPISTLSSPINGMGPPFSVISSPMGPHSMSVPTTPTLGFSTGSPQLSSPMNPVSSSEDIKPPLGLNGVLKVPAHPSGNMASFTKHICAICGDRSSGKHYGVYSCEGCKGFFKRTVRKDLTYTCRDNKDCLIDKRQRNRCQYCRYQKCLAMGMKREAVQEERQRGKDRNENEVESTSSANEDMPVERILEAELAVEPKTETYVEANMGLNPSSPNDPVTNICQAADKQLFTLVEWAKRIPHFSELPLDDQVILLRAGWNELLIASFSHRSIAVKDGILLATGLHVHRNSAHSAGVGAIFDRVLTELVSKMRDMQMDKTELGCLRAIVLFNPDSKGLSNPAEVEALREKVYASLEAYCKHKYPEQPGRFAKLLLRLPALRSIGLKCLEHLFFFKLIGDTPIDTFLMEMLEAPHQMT
Sequence of Nuclear receptor subfamily 1 group I member 3 (Homo sapiens) (Q14994 whole entry, looked up): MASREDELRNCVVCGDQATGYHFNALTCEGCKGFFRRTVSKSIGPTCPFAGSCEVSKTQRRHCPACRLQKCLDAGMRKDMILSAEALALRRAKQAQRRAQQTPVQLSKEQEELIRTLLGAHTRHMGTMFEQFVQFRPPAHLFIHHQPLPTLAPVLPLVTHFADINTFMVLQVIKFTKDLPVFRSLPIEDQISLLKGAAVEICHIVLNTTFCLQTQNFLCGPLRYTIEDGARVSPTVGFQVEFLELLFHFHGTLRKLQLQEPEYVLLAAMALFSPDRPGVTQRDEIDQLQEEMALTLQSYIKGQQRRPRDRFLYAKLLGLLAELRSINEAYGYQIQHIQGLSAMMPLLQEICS
Sequence of Luciferin 4-monooxygenase (Photinus pyralis) (P08659 whole entry, looked up): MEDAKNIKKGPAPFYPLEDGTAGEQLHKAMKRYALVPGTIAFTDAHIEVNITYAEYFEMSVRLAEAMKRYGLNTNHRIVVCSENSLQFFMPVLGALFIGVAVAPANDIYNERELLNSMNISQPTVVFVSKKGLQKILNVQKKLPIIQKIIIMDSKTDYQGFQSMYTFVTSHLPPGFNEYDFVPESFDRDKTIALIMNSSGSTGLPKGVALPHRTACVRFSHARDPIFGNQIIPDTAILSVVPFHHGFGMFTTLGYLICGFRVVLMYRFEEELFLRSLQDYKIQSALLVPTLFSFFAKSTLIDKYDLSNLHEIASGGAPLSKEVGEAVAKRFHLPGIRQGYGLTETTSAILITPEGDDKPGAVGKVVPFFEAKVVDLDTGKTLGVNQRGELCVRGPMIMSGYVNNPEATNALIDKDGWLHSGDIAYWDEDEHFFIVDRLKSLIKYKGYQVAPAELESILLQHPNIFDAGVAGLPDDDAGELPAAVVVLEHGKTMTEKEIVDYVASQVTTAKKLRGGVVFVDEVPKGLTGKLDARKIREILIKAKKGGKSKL

On to `O=C1OC[C@H](Cc2cccc(O)c2)[C@H]1Cc1cccc(O)c1`, for which the Potency entry in test [1], in test [2], in test [3], in [4], in [5] and in test [6] was “inactive” in each case. The Potency result in test [7], in [8], in test [9] and in test [10] was “inactive” each time.

For `CC(O)Cn1cnc2c1c(=O)n(C)c(=O)n2C` (stereo not given), the Potency result in test [1], in test [2], in [4], in [5], in [6] and in test [11] was “inactive” each time. Further, the Potency result in [7], in test [8], in test [10], in [12] and in [13] was “inactive” each time.

`C[C@@H]1[C@H](O)[C@@H](C)/C=C/C=C\C=C\C=C\C=C\C=C\C=C\[C@H](O[C@@H]2O[C@H](C)[C@@H](O)[C@H](N)[C@@H]2O)C[C@@H]2O[C@](O)(C[C@@H](O)C[C@@H](O)[C@H](O)CC[C@@H](O)C[C@@H](O)CC(=O)O[C@H]1C)C[C@H](O)[C@H]2C(=O)O` (stereo in doubt): the Potency entry in [1], in test [2], in [3], in test [6], in test [7] and in [8] was “inactive” throughout. The Potency result in test [10] is “inactive”.

As to `CC(=O)OCCC(C)CC(C)(C)C` (stereo not given), in [1], the Potency is 11 µM (active). Also, the Potency entry in [14], in [2], in test [5], in test [6], in test [7] and in test [9] was “inactive” in each case. Moreover, the Potency entry in test [10], in test [12] and in test [13] was “inactive” in each case.

Take `CCCCCCCCCCCCCOS(=O)(=O)O`: the Potency entry in test [1], in [2], in [5], in test [11] and in [7] was “inactive” each time. The Potency in test [14] was 24.5 µM (active).

As for `COc1ccc(C)cc1`, the Potency result in [1], in test [2], in [3], in test [4], in test [5] and in test [6] was “inactive” each time. In addition, the Potency result in test [11], in [7] and in test [10] was “inactive” each time.

As for `[Cl][Nd]([Cl])[Cl]`, the Potency result in test [1], in test [2], in [4], in [5], in test [7] and in [8] was “inactive” each time. Further, the Potency entry in test [9], in test [10], in [12] and in [13] was “inactive” throughout. For the same molecule, the Potency in [6] is 39.9 µM (active).

With `NC(=O)c1ccccc1[N+](=O)[O-]`, the Potency result in [1], in [2], in [3], in test [4], in test [5] and in test [6] was “inactive” each time. The Potency result in [11], in test [7] and in test [10] was “inactive” in each case.

For `CC(C)N(C)C`, the Potency result in [1], in test [2], in test [3], in test [4], in test [5] and in [6] was “inactive” each time. Also, the Potency result in [11], in [7], in test [8] and in test [9] was “inactive” throughout.

As to `O=c1[nH]c2cc(C(F)(F)F)c(N3CCOCC3)cc2n(CP(=O)(O)O)c1=O`, the Potency entry in test [1], in test [2], in test [3], in [4], in test [5] and in test [6] was “inactive” each time. Besides, the Potency result in test [11], in [7], in test [8] and in [10] was “inactive” each time.

Take `CCOC(=O)Oc1ccc(CCNC(=O)[C@H](CCSC)NC(C)=O)cc1OC(=O)OCC`: the Potency result in test [1], in test [14], in test [2], in test [6], in test [7] and in test [8] was “inactive” in each case. For the same molecule, the Potency entry in [10] was “inactive”.

(Values after PubChem BioAssay (Tox21).)
